PubChem BioAssay (NCATS)
Records with an inconclusive call do not appear. A call without a number means that no potency is given here. Active and inactive are the calls of the source. The call rests on the fitted dose curve; in most records, active means well fitted activation curve with a large enough effect in the main read-out, with a control signal flat (not every such curve was filed as active); inconclusive means small, poorly fitted or top-dose-only effect, or effect the other way, or a change in a side signal; inactive means flat fitted curve, though single readings scatter.

Each compound was assayed against 3',5'-cyclic-AMP phosphodiesterase 4B (Homo sapiens) (UniProt Q07343) (assay: qHTS Assay for Inhibitors of PDE-IV (AID 607)). Conditions: HEK293 ACTOne CNG channel cells, membrane potential fluorescence; series mostly up to 22.9 µM.
Text: NIH Chemical Genomics Center [NCGC]
NIH Molecular Libraries Screening Centers Network [MLSCN]
The cyclic nucleotide phosphodiesterases (PDEs) are proteins that catalyze hydrolysis of 3', 5'-cyclic nucleotides, such as cyclic adenosine monophosphate (cAMP) and cyclic guanosine monophosphate (cGMP), to their corresponding 5'-nucleotide monophosphates. These enzymes play an important role in controlling cellular concentrations of cyclic nucleotides and have a central role in a variety of intracellular signaling events. cAMP PDEs are emerging as a promising class of drug targets in asthma and cardiovascular disease therapeutic areas.
There are no commercially available cell-based screening assays for PDE inhibitors: currently biochemical assays are done using pure substrates (cAMP or cGMP) and purified recombinant PDE enzymes. As with other biochemical screens on intracellular targets, false positives and false negatives may result from issues involving cell membrane permeability, cellular metabolism, and the like.
Here we report the development of a cell-based screening assay for cAMP phosphodiesterase (PDE) inhibitors. The assay is based on the BD ACTOne# technology (BD Biosciences) which utilizes a modified cyclic nucleotide-gated channel (CNG) to monitor intracellular cAMP changes in live cells. The CNG channel is localized on the plasma membrane, and opens when the intracellular cAMP level increases, resulting in ion flux and cell membrane depolarization. The influx of cations through the CNG channel can be quantified using membrane potential (MP) dyes. We modified the BD ACTOne technology to allow the detection of PDE inhibitors, and performed an inhibitor screen for PDE-IV, which is expressed endogenously in HEK293 cells. We optimized this assay in homogeneous 1536-well plate assay format for high throughput screening.
NCGC Assay Protocol Summary:
The medium contained 10% FBS (Invitrogen), 2 mM L-glutamine, and 250 ug/ml G418 (Cellgro) and 1 ug/ml puromycin (Clontech). ACTOneTM parental cells (BD Biosciences) were maintained in the same medium without puromycin.
The activity of the CNG channel was measured by BD ACTOneTM membrane potential dye kit (BD Biosciences). Forskolin, a positive control for cAMP activation and RO 20-1724, a PDE inhibitor, were both purchased from Sigma and solublized in DMSO.
Sequence,Parameter,Value,Description
1,Reagent,3 uL,1000 cells/well 1536 TC treated Black plate
3,Compound,0.5 uL,Kalypsys dispense RO 20-1724 100 uM final [A]
4,Reagent,3 uL,BD membrane potential dye
6,Compound,23 nL,Final concentration was 0.7nM to 22.9uM
8,Detector,EX 535 / EM 590 [B],Envision
Footnotes: [A] The stock 2 mM RO 20-1724 PDE inhibitor was made in 10 % DMSO. Parental cell line received 10 uM forskolin + 100 uM RO. [B] Envsion settings: Bottom Excitation 535/20 nm top emission 590/20, gain of 150 and 5 flashes per well.
Keywords: PDE, PDE-IV, cytotoxicity, flourescence, MLSMR, MLSCN, NIH Roadmap, qHTS, NCGC

3',5'-cyclic-AMP phosphodiesterase 4B (Homo sapiens), sequence (Q07343 whole entry, looked up): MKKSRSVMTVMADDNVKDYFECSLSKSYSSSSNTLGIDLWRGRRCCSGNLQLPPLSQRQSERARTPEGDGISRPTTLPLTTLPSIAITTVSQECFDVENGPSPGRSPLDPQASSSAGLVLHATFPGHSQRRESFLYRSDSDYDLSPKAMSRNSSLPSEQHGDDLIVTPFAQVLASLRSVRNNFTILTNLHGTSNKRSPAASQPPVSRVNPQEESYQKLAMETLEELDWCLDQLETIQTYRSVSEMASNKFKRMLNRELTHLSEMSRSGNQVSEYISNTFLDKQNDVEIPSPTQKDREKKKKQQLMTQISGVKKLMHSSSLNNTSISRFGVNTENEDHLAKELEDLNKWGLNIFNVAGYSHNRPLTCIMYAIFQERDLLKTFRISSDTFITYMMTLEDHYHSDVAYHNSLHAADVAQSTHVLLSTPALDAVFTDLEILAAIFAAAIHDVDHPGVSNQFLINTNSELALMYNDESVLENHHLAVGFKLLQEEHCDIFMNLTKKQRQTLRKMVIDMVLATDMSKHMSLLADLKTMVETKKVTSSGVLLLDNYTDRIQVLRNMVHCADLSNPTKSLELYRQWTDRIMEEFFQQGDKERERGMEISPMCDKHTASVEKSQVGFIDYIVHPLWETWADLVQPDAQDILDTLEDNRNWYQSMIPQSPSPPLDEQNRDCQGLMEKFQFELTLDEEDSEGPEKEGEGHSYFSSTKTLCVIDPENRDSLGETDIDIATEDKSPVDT

**Q.** For `N[C@@H](C(=O)O)c1ccc(C(=O)O)c(O)c1`, which Potency is on record?
**A.** The Potency was “inactive”.

**Q.** `Cc1cc(Cn2cnc3c2C[C@@H](C(=O)O)N(C(=O)C(c2ccccc2)c2ccccc2)C3)ccc1N(C)C` was tested. Which Potency did it give?
**A.** The Potency was “inactive”.

**Q.** With `CCS(=O)(=O)N(C)[C@@H]1c2cc(C#N)ccc2OC(C)(C)[C@H]1O` as the compound, how does the Potency read?
**A.** Its Potency is “inactive”.

**Q.** For `NC1(C(=O)O)CC(C(=O)O)C1` (stereo not given), which Potency is on record?
**A.** Its Potency is “inactive”.

**Q.** How did the Potency turn out when `COc1cc(N)c(Cl)cc1C(=O)CCC1CCN(CCNS(C)(=O)=O)CC1` was run?
**A.** The Potency was “inactive”.

**Q.** Which Potency does the source give for `CNC(=O)[C@H]1O[C@H](n2cnc3c(NCc4cccc(I)c4)nc(Cl)nc32)[C@@H](O)[C@@H]1O` here?
**A.** Its Potency is “inactive”.

**Q.** Which Potency does the source give for `COc1cc2c(cc1OC)-c1cc3nc4ccccc4nc3n1C(C)(C)C2` here?
**A.** Its Potency is “inactive”.

**Q.** How did the Potency turn out when `S=C(S)O[C@@H]1C[C@@H]2C[C@H]1[C@@H]1CCC[C@H]21` was run?
**A.** The Potency was “inactive”.

**Q.** Which Potency does the source give for `OC[C@@H]1O[C@@H](n2cnc3c(NC4CCCC4)ncnc32)[C@H](O)[C@H]1O` here?
**A.** Its Potency is “inactive”.

**Q.** With `NCCC(=O)O` as the compound, how does the Potency read?
**A.** The Potency was “inactive”.

**Q.** Which Potency does the source give for `Cc1o[nH]c(=O)c1CC[C@H](N)C(=O)O` here?
**A.** Its Potency is “inactive”.

**Q.** `N[C@H](Cc1ccc(Cl)cc1)C(=O)O` was tested. Which Potency did it give?
**A.** The Potency was “inactive”.

**Q.** How did the Potency turn out when `CCNC(=O)[C@H]1O[C@H](n2cnc3c(N)nc(NCCc4ccc(CCC(=O)O)cc4)nc32)[C@@H](O)[C@@H]1O` was run?
**A.** The Potency was “inactive”.

**Q.** Which Potency does the source give for `CN(CCc1ccc(Cl)c(Cl)c1)C[C@@H](O)COc1ccc(NS(C)(=O)=O)cc1` here?
**A.** Its Potency is “inactive”.

**Q.** Which Potency does the source give for `Nc1c(S(=O)(=O)O)cc(Nc2ccc(Nc3nc(Cl)nc(Nc4ccc(S(=O)(=O)O)cc4)n3)c(S(=O)(=O)O)c2)c2c1C(=O)c1ccccc1C2=O` here?
**A.** Its Potency is “inactive”.

**Q.** With `CCCCCCCCCCCCCCCC(=O)C(F)(F)F` as the compound, how does the Potency read?
**A.** Its Potency is “inactive”.

**Q.** How did the Potency turn out when `N[C@@H](C(=O)O)c1ccc(C(=O)O)c(C(=O)O)c1` was run?
**A.** Its Potency is “inactive”.

**Q.** With `N[C@@H](CCCP(=O)(O)O)C(=O)O` as the compound, how does the Potency read?
**A.** The Potency was “inactive”.

**Q.** For `Cc1nc(N=Nc2cc(S(=O)(=O)O)ccc2S(=O)(=O)O)c(COP(=O)(O)O)c(C=O)c1O`, which Potency is on record?
**A.** Its Potency is “inactive”.

**Q.** With `CC(C)(C)NC[C@H](O)COc1cccc2[nH]c(=O)[nH]c12` as the compound, how does the Potency read?
**A.** The Potency was “inactive”.

**Q.** For `CN1CCc2cc3c(cc2[C@@H]1[C@@H]1C(=O)Oc2c1ccc1c2OCO1)OCO3`, which Potency is on record?
**A.** The Potency was “inactive”.

**Q.** `N[C@@H](Cc1cc(CP(=O)(O)O)cc(-c2ccccc2Cl)c1)C(=O)O` was tested. Which Potency did it give?
**A.** Its Potency is “inactive”.

**Q.** For `N[C@@H]1CCN(O)C1=O`, which Potency is on record?
**A.** Its Potency is “inactive”.

**Q.** `C[C@@H](C(=O)O)c1ccc(-c2ccccc2)c(F)c1` was tested. Which Potency did it give?
**A.** Its Potency is “inactive”.

**Q.** For `N[C@@H](C(=O)O)[C@H](CC(=O)O)c1ccc(Cl)cc1`, which Potency is on record?
**A.** Its Potency is “inactive”.

**Q.** `NC(=O)C[C@H](NC(=O)Cc1ccc(O)cc1O)C(=O)O` was tested. Which Potency did it give?
**A.** Its Potency is “inactive”.

**Q.** `CC(C)NC[C@H](O)c1ccc(NS(C)(=O)=O)cc1` was tested. Which Potency did it give?
**A.** The Potency was “inactive”.

**Q.** `COc1ccc([N+](=O)[O-])c2c1CCN2C(=O)CC[C@H](N)C(=O)O` was tested. Which Potency did it give?
**A.** Its Potency is “inactive”.

**Q.** For `CN(C)CCCCSC(=N)N`, which Potency is on record?
**A.** Its Potency is “inactive”.

**Q.** `NC1(C(=O)O)C[C@@H](C(=O)O)[C@H](C(=O)O)C1` was tested. Which Potency did it give?
**A.** Its Potency is “inactive”.

**Q.** With `N[C@@H](C(=O)O)c1ccc(C(=O)O)cc1` as the compound, how does the Potency read?
**A.** The Potency was “inactive”.

**Q.** Which Potency does the source give for `c1ccc2cc(C3=NCCN3)ncc2c1` here?
**A.** Its Potency is “inactive”.

**Q.** Which Potency does the source give for `O=C(OCCN1CCCCC1)c1c[nH]c2ccccc12` here?
**A.** Its Potency is “inactive”.

**Q.** How did the Potency turn out when `NC1(C(=O)O)CCC1` was run?
**A.** Its Potency is “inactive”.

**Q.** `COc1cc2nc(N3CCN(C(=O)[C@H]4CCCO4)CC3)nc(N)c2cc1OC` was tested. Which Potency did it give?
**A.** Its Potency is “inactive”.

**Q.** With `CC(C)[C@@H]1C(=O)N(S(C)(=O)=O)[C@H]2CCN(C(=O)/C=C\CN3CCCCC3)[C@@H]12` as the compound, how does the Potency read?
**A.** The Potency was “inactive”.

**Q.** With `Cc1cccc(/C=C\c2ccccc2)n1` as the compound, how does the Potency read?
**A.** Its Potency is “inactive”.

**Q.** For `COc1cccc(NC(=O)/C=C\c2ccc(Cl)cc2)c1`, which Potency is on record?
**A.** Its Potency is “inactive”.

**Q.** How did the Potency turn out when `N[C@H](C(=O)O)[C@H](OCc1ccccc1)C(=O)O` was run?
**A.** The Potency was “inactive”.

**Q.** How did the Potency turn out when `N#CC(=C(/N)Sc1ccccc1N)/C(C#N)=C(/N)Sc1ccccc1N` was run?
**A.** The Potency was “inactive”.
